From PubChem BioAssay (NCATS) come the findings set out here.

Inconclusive results are not listed. Active and inactive are the calls of the source. Calls follow the shape of the full dose curve.

Assay [1] in a line: Primary qHTS for inhibitors of SARS-S pseudo-typed particle cell entry (AID 1479145). Also: nearly all actives have a fitted effect of over 45% in size. As to activity change, negative = inhibition: % is scaled to controls: 0 for no effect and ±100 for the full control effect. The conditions noted are these: outcome: dose series up to 57.1 µM unless noted.
A short description of assay [2]: Primary qHTS for Huh7 cytotoxicity: counterscreen for inhibitors of MERS-S pseudotyped particle cell entry (AID 1479147). As to activity change, negative = cytotoxicity: % is scaled to controls: 0 for no effect and ±100 for the full control effect. The conditions noted are these: outcome: dose series up to 57.1 µM unless noted.
The nature of assay [3]: Primary qHTS for inhibitors of MERS-S pseudo-typed particle cell entry (AID 1479149). Also: nearly all actives have a fitted effect of over 60% in size. As to activity change, negative = inhibition: % is scaled to controls: 0 for no effect and ±100 for the full control effect. The conditions noted are these: outcome: dose series up to 57.1 µM unless noted.
Assay [4] can be described thus: Primary qHTS for Vero E6 cytotoxicity: counterscreen for inhibitors of SARS-S pseudo-typed particle cell entry (AID 1479150). As to activity change, negative = cytotoxicity: % is scaled to controls: 0 for no effect and ±100 for the full control effect. The conditions noted are these: outcome: dose series up to 57.1 µM unless noted.
Assay [5] in a line: Cytotoxicity counterscreen for inhibitors of SARS-CoV-2 cell entry (AID 1645845). Also: nearly all actives have a fitted effect of over 50% in size. The conditions noted are these: outcome: dose series up to 57.1 µM unless noted. In a few lines: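 Expi293F/hACE2 cells seeded overnight; cpd pin-transferred in DMSO, 1 h preincubation, + media, 48 h 37 C 5% CO2; ATPLite 1step luminescence; normalized to cells and no cells.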
Assay [6] can be described thus: Primary qHTS to identify inhibitors of SARS-CoV-2 cell entry (AID 1645846). Also: nearly all actives have a fitted effect of over 45% in size. The following applies: SARS-CoV-2 pseudovirus cell entry assay, luminescence; activity change, negative = inhibition: at 57.1 µM (top of the series) unless noted. In a few lines:
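Data are normalized to wells receiving SARS-CoV-2-S pseudoparticles and those given bald particles. Entry signal was luciferase luminescence in stable hACE2 Expi293F cells, 48 hr post-infection, after 1 hr compound pretreatment.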

Turning to `CC(=O)OC1CCC2(C)C(=CCC3C2CCC2(C)C(c4cccnc4)=CCC32)C1` (configuration not stated), the Potency entry in assay [1], in assay [2], in assay [3], in assay [4] and in assay [5] was “inactive” each time. In addition, in assay [6], the activity change, negative = inhibition is -20%.

With `O=S(O)CNc1ccc(S(=O)(=O)c2ccc(NCS(=O)O)cc2)cc1`, the Potency result in assay [1], in assay [2], in assay [3], in assay [4] and in assay [5] was “inactive” throughout. In addition, the activity change, negative = inhibition in assay [6] is 3.29%.

As to `Cc1cc2nc3c(=O)[nH]c(=O)nc-3n(C[C@@H](O)[C@@H](O)[C@@H](O)COP(=O)(O)O)c2cc1C`, the activity change, negative = inhibition in assay [1] is -30.5% [at 11.4 µM] (inactive); in assay [6], -22.9% [at 11.3 µM]. Moreover, the outcome in assay [2] and in assay [3] was “inactive [at 11.4 µM]” each time. The activity change, negative = cytotoxicity in assay [4] was 1.24% [at 11.4 µM] (inactive); in assay [5], 3.55% [at 11.3 µM] (inactive).

As for `Cn1c(=O)cc(N2CCCC(N)C2)n(Cc2ccccc2C#N)c1=O` (configuration not stated), the Potency result in assay [1], in assay [2], in assay [3], in assay [4] and in assay [5] was “inactive” throughout. The activity change, negative = inhibition in assay [6] is -28.9%.

Regarding `CO[C@H]1C[C@@H]2CC[C@@H](C)[C@@](O)(O2)C(=O)C(=O)N2CCCC[C@H]2C(=O)O[C@H]([C@H](C)C[C@@H]2CC[C@@H](OCCO)[C@H](OC)C2)CC(=O)[C@H](C)/C=C(/C)[C@@H](O)[C@@H](OC)C(=O)[C@H](C)C[C@H](C)\C=C/C=C\C=C/1C`, the Potency result in assay [1], in assay [2], in assay [3], in assay [4] and in assay [5] was “inactive” throughout. For the same compound, in assay [6], the activity change, negative = inhibition is -11.8% [at 27.1 µM].

In the case of `CC(=O)OCC(=O)[C@@]1(O)[C@H](C)C[C@H]2[C@@H]3C[C@H](F)C4=CC(=O)C=C[C@]4(C)[C@@]3(F)[C@@H](O)C[C@@]21C`, the Potency result in assay [1], in assay [2], in assay [3], in assay [4], in assay [5] and in assay [6] was “inactive” throughout.

As to `CCCCC(CC)COC(=O)c1ccc(Nc2nc(Nc3ccc(C(=O)OCC(CC)CCCC)cc3)nc(Nc3ccc(C(=O)OCC(CC)CCCC)cc3)n2)cc1` (configuration not stated), the Potency entry in assay [1], in assay [2], in assay [3], in assay [4] and in assay [5] was “inactive” in each case. In assay [6], the activity change, negative = inhibition was -28%.

Take `COc1cccc(N2CCN(C3=Nc4c(F)cccc4[C@H](CC(=O)O)N3c3cc(C(F)(F)F)ccc3OC)CC2)c1`: the Potency result in assay [1], in assay [2], in assay [3], in assay [4], in assay [5] and in assay [6] was “inactive” in each case.

As for `C[C@@H]1O[C@@H](O[C@@H]2/C=C/C=C/C=C\C=C\C[C@H](C)OC(=O)/C=C/[C@H]3O[C@@H]3C[C@H](O)C[C@]3(O)C[C@@H](O)[C@@H](C(=O)O)[C@H](C2)O3)[C@H](O)[C@H](N)[C@@H]1O`, the results for the activity change, negative = inhibition in assay [1] and in assay [6] were -7.42% [at 11.4 µM] (inactive) and -12.9% [at 11.3 µM], respectively. Further, the activity change, negative = cytotoxicity in assay [2] was 0.894% [at 11.4 µM] (inactive); in assay [4] it was -4.87% [at 11.4 µM] (inactive); in assay [5] it was 1.93% [at 11.3 µM] (inactive). In addition, the outcome in assay [3] is “inactive [at 11.4 µM]”.

Consider `O=[N+]([O-])O[C@@H]1CO[C@H]2[C@@H]1OC[C@@H]2O`, for which the Potency result in assay [1], in assay [2], in assay [3], in assay [4] and in assay [5] was “inactive” throughout. Also, in assay [6], the activity change, negative = inhibition was -29.2% [at 114 µM].

Turning to `CSCCNc1nc(SCCC(F)(F)F)nc2c1ncn2[C@@H]1O[C@H](COP(=O)(O)OP(=O)(O)C(Cl)(Cl)P(=O)(O)O)[C@@H](O)[C@H]1O`, the Potency entry in assay [1], in assay [2], in assay [3], in assay [4] and in assay [5] was “inactive” in each case. The activity change, negative = inhibition in assay [6] is -28.8%.

`O=C(Cc1cccs1)NC1C(=O)N2C(C(=O)[O-])=C(C[n+]3ccccc3)CSC12` (configuration not stated): the Potency entry in assay [1], in assay [2], in assay [3], in assay [4] and in assay [5] was “inactive” each time. Also, the activity change, negative = inhibition in assay [6] was -15.7%.

For `CCCCCCCCCCCCCCCCCC(=O)[O][Al]`, the activity change, negative = inhibition in assay [1] is -36% [at 5.34 µM] (inactive). Also, the activity change, negative = cytotoxicity is -3.61% [at 5.34 µM] (inactive) in assay [2], -0.388% [at 5.34 µM] (inactive) in assay [4] and 0.759% [at 5.25 µM] (inactive) in assay [5]. Also, the outcome was “inactive [at 5.34 µM]” in assay [3] and “inactive [at 5.25 µM]” in assay [6].

Regarding `CO/N=C(\C(=O)N[C@@H]1C(=O)N2C(C(=O)O)=C(CSc3nnnn3C)CS[C@H]12)c1csc(N)n1`, the Potency result in assay [1], in assay [2], in assay [3], in assay [4] and in assay [5] was “inactive” in each case. Further, the activity change, negative = inhibition in assay [6] was -27.5%.

Regarding `CCCCC(=O)O`, the Potency result in assay [1], in assay [2], in assay [3], in assay [4] and in assay [5] was “inactive” throughout. Besides, the activity change, negative = inhibition in assay [6] is -20.8%.

For the compound `OCC1OC(c2ccc(Cl)c(Cc3ccc(OC4CCOC4)cc3)c2)C(O)C(O)C1O` (configuration not stated), the Potency entry in assay [1], in assay [2], in assay [3], in assay [4] and in assay [5] was “inactive” throughout. Also, the activity change, negative = inhibition in assay [6] was -20.7%.

Regarding `CC(=O)O[C@H]1CC[C@@]2(C)C(=CC[C@H]3[C@@H]4CC[C@H](C(C)=O)[C@@]4(C)CC[C@@H]32)C1`, the Potency result in assay [1], in assay [2], in assay [3], in assay [4] and in assay [5] was “inactive” throughout. The activity change, negative = inhibition in assay [6] is -16.3%.

As for `C1CNCCN1`, the Potency result in assay [1], in assay [2], in assay [3], in assay [4] and in assay [5] was “inactive” throughout. The activity change, negative = inhibition in assay [6] came out at 2.96% [at 114 µM].

For the compound `CCN1CCN(C(=O)N[C@@H](C(=O)N[C@]2(OC)C(=O)N3C(C(=O)O)=C(CSc4nnnn4C)CS[C@@H]32)[C@H](C)O)C(=O)C1=O`, the Potency result in assay [1], in assay [2], in assay [3], in assay [4] and in assay [5] was “inactive” in each case. In addition, the activity change, negative = inhibition in assay [6] is -16.3%.

In the case of `CCCCCCCCN=C(N)NC(N)=NCc1ccc(Cl)c(Cl)c1`, the Potency result in assay [1], in assay [2], in assay [3], in assay [4] and in assay [5] was “inactive” in each case. Further, in assay [6], the activity change, negative = inhibition was -3.64%.

With `NC[C@@H]1CC[C@@H](N)[C@@H](O[C@H]2[C@H](O)[C@@H](O[C@H]3O[C@H](CO)[C@@H](O)[C@H](N)[C@H]3O)[C@H](N)C[C@@H]2N)O1`, the Potency entry in assay [1], in assay [2], in assay [3], in assay [4] and in assay [5] was “inactive” throughout. Also, in assay [6], the activity change, negative = inhibition was -17.7% [at 27.1 µM].

Regarding `C=CCN1CC[C@]23c4c5ccc(O)c4O[C@H]2[C@@H](OCCOCCOCCOCCOCCOCCOCCOC)CC[C@@]3(O)[C@H]1C5`, the Potency entry in assay [1], in assay [2], in assay [3], in assay [4] and in assay [5] was “inactive” throughout. For the same compound, the activity change, negative = inhibition in assay [6] is -22.8%.
